RORg inh – blocks mouse ROR gamma transcriptional activity. Drosophila S2 Gal4-RORgamma UAS-luciferase reporter, 20 h. Potency, µM (top dose mostly 53.6 µM), without a hit: at the top dose activity change, negative = inhibition, actives largely listed as inhibitors. AID 2551. hit rate 5.4% among 310,000. P51450; note: nearly all actives have a fitted effect of over 60% in size
Target sequence (P51450 whole entry, looked up, the tested form may be a part): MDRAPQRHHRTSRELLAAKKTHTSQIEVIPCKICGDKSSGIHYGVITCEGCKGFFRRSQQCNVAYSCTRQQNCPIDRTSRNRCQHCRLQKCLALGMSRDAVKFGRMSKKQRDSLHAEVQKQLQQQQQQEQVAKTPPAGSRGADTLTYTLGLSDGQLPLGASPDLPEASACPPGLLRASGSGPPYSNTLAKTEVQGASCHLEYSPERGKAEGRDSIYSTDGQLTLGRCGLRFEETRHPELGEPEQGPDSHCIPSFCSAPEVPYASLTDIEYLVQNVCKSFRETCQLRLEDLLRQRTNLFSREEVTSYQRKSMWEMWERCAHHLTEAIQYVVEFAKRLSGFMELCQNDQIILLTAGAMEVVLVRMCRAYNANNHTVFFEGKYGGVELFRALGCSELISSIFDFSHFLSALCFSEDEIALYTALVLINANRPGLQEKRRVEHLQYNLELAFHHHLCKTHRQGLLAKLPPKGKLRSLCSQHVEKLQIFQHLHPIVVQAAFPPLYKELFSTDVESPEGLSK
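Compounds are pin-transferred onto Drosophila Schneider cells expressing a copper-inducible Gal4–ROR gamma transactivation domain fusion. After 1 hr, copper sulfate is added to 700 uM final; luciferase is read 20 hr later.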
Gal4-VP16 FLuc – Gal4-VP16 reporter inhibition counter-screen. Drosophila S2 Gal4-VP16 UAS-luciferase, luminescence, 20 h. Potency, µM (highest dose often 53.6 µM), for inactives: at the top dose activity, negative = inhibition, usual class: inhibitors. hit rate 3.5% among 310,000;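 note: Gal4-VP16 expression switched on by copper sulfate through the metallothionein promoter; nearly all actives have a fitted effect of over 50% in size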
NPSR antag – antagonists of human neuropeptide S receptor cAMP signaling; Q6W5P4; CHO-NPSR cells, cAMP TR-FRET, antagonist mode; Potency, µM (highest dose often 38.3 µM), without a hit: top-dose activity change, negative = inhibition, usual class: inhibitors; hit rate 1% among 220,000; note: nearly all actives have a fitted effect of over 50% in size
B2AR arrestin – agonists driving beta-arrestin recruitment to human beta2-adrenergic receptor. beta-arrestin recruitment to beta2AR, cell-based reporter. Potency, µM (series often up to 46.1 µM), for inactives: top-dose activation, most hits filed as activators. hit rate 0.02% among 330,000. AID 492947;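 note: 0% = DMSO controls and full agonism = EC100 isoproterenol or metaproterenol; nearly all actives have a fitted effect of over 65% in size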
The depositor's hits bear a star; u = inconclusive; x = no result shown; [ ] = remark or other dose. Shown are actives, neighbours in structure and some others; about 5.7% of the full set was active somewhere. Calls come from the whole dose curve; as a rule, active = well fitted curve in the direction sought with a large enough effect; inconclusive = small, poorly fitted or top-dose-only effect, or another doubt; inactive = no such curve, though single readings can be large; an effect the other way counts as inactive or inconclusive. Unless noted, % is set by controls: 0 for no effect and ±100 for the full control effect; potency is the fitted concentration of half-maximal effect.

SMILES	RORg inh	Gal4-VP16 FLuc	NPSR antag	B2AR arrestin
O=C1CC(SCc2nc3ccccc3[nH]2)C(=O)N1c1ccc(F)c(Cl)c1 (centres undefined)	u	-25%	-12%[46.1 µM]	-1%
CC(C)([CH2][Sn]([CH2]C(C)(C)c1ccccc1)([CH2]C(C)(C)c1ccccc1)[O][Sn]([CH2]C(C)(C)c1ccccc1)([CH2]C(C)(C)c1ccccc1)[CH2]C(C)(C)c1ccccc1)c1ccccc1	-1%	-15%	x	x
O=C(NC1CCCc2c1cnn2-c1ccccc1F)c1ccccn1 (centres undefined)	52%	3%	x	0%
O=C(O)c1cnc(-c2ccccc2)nc1Sc1ccc(Cl)cc1Cl	3%	1%	-5%[46.1 µM]	0%
N/C(=N\OC(=O)Cc1ccc(-c2ccccc2)cc1)c1ccncc1	-3%	-20%	4%	0%
O=C(NC(=S)Nc1ccccc1[N+](=O)[O-])c1ccccc1Cl	4µM*	u	-13%	5%
O=C(NC(=S)Nc1cc(C(F)(F)F)ccc1Cl)c1ccccc1	2.5µM*	u	-26%[46.1 µM]	0%
CCc1cc[n+](CC(=O)Nc2ccc(Cl)cc2Cl)cc1	0%	-6%	11%	0%
CC1CCN(C(=O)c2[nH]cnc2C(=O)N[C@@H](C)c2ccccc2)CC1	x	x	x	0%
Cc1c(/C(O)=C2/C(=O)C(=O)N(CCN3CCOCC3)C2c2ccccn2)cnn1-c1ccccc1 (centres undefined)	1.1µM*	u	-6%	0%
C/C(=N\NC(=O)c1cc2ccccc2cc1O)c1ccc2c(c1)OCO2	16µM*	u	-9%[46.1 µM]	-4%
COc1cc(NS(=O)(=O)c2ccc(N/C=C(\C#N)c3nc4ccccc4o3)cc2)nc(OC)n1	44%	2%	-20%[46.1 µM]	1%
FC(F)(F)c1cccc(-c2nnc3ccc(C(F)(F)F)cn23)c1	10µM*	-4%	-8%[46.1 µM]	-1%
Cc1onc(-c2c(F)cccc2Cl)c1C(=O)Nc1nc2ccccc2[nH]1	2.8µM*	u	u	-1%
O=[N+]([O-])c1cc([N+](=O)[O-])c(Oc2ccc(Cl)c3cccnc23)cc1NN1CCCCC1	6.3µM*	u	x	0%
COc1ccc(CCN2C(=O)CSC2=Nc2ccc(C(C)C)cc2)cc1OC	u	u	u	0%
O=C(COC(=O)c1cccc2c1C(=O)c1ccccc1C2=O)NC1CCCCC1	u	-11%	20%	0%
COc1ccc(/C=C(\C#N)C(=O)C(C)(C)n2cncn2)cc1	-7%	-2%	9%	0%
Cc1cc(Cl)ccc1NC(=S)NCc1ccc(Cl)cc1	2.8µM*	-2%[0.365 µM]	-11%[46.1 µM]	0%
Cc1nc(NC(N)=S)sc1C(=O)Nc1ccccc1	11µM*	-13%	-8%[46.1 µM]	0%
CCN1C(=O)/C(=C/N(C)c2ccccc2)OC1=S	35%	0%[0.365 µM]	-3%[46.1 µM]	0%
Cc1cccn2cc(-c3ccc(S(=O)(=O)N4CCCCC4)cc3)nc12	1%	1%	-7%	0%
O=C(N/N=C/c1ccco1)c1cc(-c2cccc(Br)c2)nc2ccccc12	3.2µM*	5.6µM*	-16%	0%
C=C(C)CNC(=S)N/N=C\c1ccc2c(c1)OCO2	-6%	0%	-1%[46.1 µM]	0%
COc1ccc(CCNC(=O)C(=O)NCC2OCCN2S(=O)(=O)c2ccc(OC)c(OC)c2)cc1OC (centres undefined)	15%	-4%	x	-1%
SMILES	RORg inh	Gal4-VP16 FLuc	NPSR antag	B2AR arrestin
Cc1[nH]nc(-c2ccc(O)cc2O)c1Oc1ccccc1	u	u	-9%[46.1 µM]	0%
Cc1cc(NNC(=O)Nc2cccc(Cl)c2)nc2c1c(C)nn2C	u	11µM*	-18%	-1%
COc1ccc(C(=O)NC(=S)Nc2ccc(N3CCCC3)cc2)cc1	2µM*	7.1µM*	-2%	0%
Cc1cccc(C)c1NC(=S)N1CCC(c2ccccc2)C1 (centres undefined)	16µM*	35µM*	-33%	0%
O=[N+]([O-])c1cc(/C=N/O)ccc1Oc1cccc(Cl)c1	-10%	9%[10 µM]	-20%	-1%
Cc1ccc(-n2[nH]c(C)c(C=Nc3ccc(Br)cn3)c2=O)cc1	-5%	-2%	7%	-1%
CN1C(=O)CC[C@@H]1c1cccnc1	-1%[16.9 µM]	2%[17 µM]	x	x
CCOCCCNC(=S)NCCc1ccccc1	11µM*	13µM*	13%	0%
C/C(=N\NC(=O)c1ccc([N+](=O)[O-])cc1)c1cc2ccccc2oc1=O	16µM*	u	0%[46.1 µM]	0%
CC(C)(C)Cc1nc2ccccc2n1CCc1ccccc1	7.9µM*	16µM*	-28%[46.1 µM]	0%
CCOC(=O)C1=NO[C@@]2(C=C(Br)C3(OCCCO3)[C@H]3O[C@H]32)C1	-17%[10 µM]	3%[10 µM]	x	x
CCCCC/C=C\C/C=C\C/C=C\C=C\C(O)CCCC(=O)O (centres undefined)	11%	-1%	x	x
S=c1[nH]nc(-c2ccccn2)n1/N=C/c1ccc(-c2ccccc2Br)o1	10µM*	0%	-37%	0%
CCCC(/C=C/c1ccc(OC(C)=O)cc1)=C1/c2ccccc2C(=O)N1c1ccccc1	x	x	x	0%
